High-throughput results as filed in PubChem.
G9a block: G9a (human) methyltransferase inhibition | Q96KQ7 | G9a H3K9 monomethylation, AlphaScreen, 2 h | Potency, µM (series often up to 102 µM), without a hit: top-dose activity, negative = inhibition, most hits filed as inhibitors | 350,000 tested, 8.8% active | AID 504332; also: potency is read from the fitted curve at half-maximal effect; nearly all actives have a fitted effect of over 75% in size
Target sequence (Q96KQ7 913-1193 limits assumed): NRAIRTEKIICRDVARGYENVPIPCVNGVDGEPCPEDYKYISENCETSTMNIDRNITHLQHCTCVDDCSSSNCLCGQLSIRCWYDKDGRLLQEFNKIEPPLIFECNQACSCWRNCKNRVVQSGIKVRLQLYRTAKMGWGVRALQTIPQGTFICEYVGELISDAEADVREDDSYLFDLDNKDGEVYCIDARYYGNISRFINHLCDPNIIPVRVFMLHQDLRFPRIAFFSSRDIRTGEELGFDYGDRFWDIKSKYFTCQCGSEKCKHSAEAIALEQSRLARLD
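Readings reflect AlphaScreen signal from monomethyl-H3K9 antibody detection. HMT at 20 nM; substrate b-H3K9 500 nM; cofactor SAM 20 uM; 2 h RT reaction; compounds tested as titrations in qHTS with 15 min preincubation.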
Sfp PPTase inh: blocks B. subtilis Sfp PPTase activity; Biochemical Sfp PPTase activity, qHTS; Potency, µM, without a hit: largest response in the series, negative = inhibition, hits mostly inhibitors; 310,000 tested, 3.5% active; AID 1490;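 also: the enzyme is Sfp with the accession as filed and its product quenches rhodamine fluorescence; potency is read from the fitted curve at half-maximal effect; 0% = enzyme reaction without inhibitor and -100% = no enzyme wells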
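With Hepes-Na pH 7.6 buffer containing 10 mM MgCl2, Sfp (15 nM) modified BHQ-2-YbbR (12.5 uM) using rhodamine-CoA (5 uM). Two reads 30 minutes apart at 525/598 nm yielded each well's rate.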
Tau FP inhib: blocks human tau fibril formation measured by polarization. P10636. K18 P301L tau heparin fibrillization, Alexa594 FP, 6 h. Potency, µM (doses to about 57.7 µM), without a hit: top-dose activity, negative = inhibition, most hits filed as inhibitors. 280,000 tested, 0.39% active. AID 1468; also: potency is read from the fitted curve at half-maximal effect; nearly all actives have a fitted effect of over 55% in size
Target sequence (P10636 561-689 P618L limits assumed): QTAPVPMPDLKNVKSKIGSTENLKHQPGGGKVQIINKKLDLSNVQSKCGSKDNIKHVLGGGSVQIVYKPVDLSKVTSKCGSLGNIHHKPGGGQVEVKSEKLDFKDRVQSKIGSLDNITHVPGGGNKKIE
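Steps: dispense K18 P301L tau (15 uM plus 0.24 uM Alexa 594 tracer, final) in pH 7 sodium acetate; add compound; add heparin (20 uM final); incubate 6 hr, 37 C; add ThT (30 uM final); after 1 hr ambient, read FP.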
Tau ThT inhib: inhibitors of human tau fibril formation, thioflavin T binding | Potency, µM (top dose mostly 57.4 µM), for inactives: top-dose activity, negative = inhibition, actives largely listed as inhibitors | 270,000 tested, 2.1% active | P10636 | AID 1460 | recombinant tau K18 P301L, heparin-induced fibrillization, ThT fluorescence; also: potency is read from the fitted curve at half-maximal effect; nearly all actives have a fitted effect of over 55% in size
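ThT emission at 510 nm, taken 1 hr after adding 30 uM dye, quantifies aggregates formed when 20 uM heparin acts on human tau K18 P301L for 6 hr at 37 C.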
Tau fluor cs: counter-screen for tau fibril formation inhibitors. tau K18 P301L (four-repeat tau fragment) Alexa594 fluorescence, heparin fibrillization. Potency, µM (titrated, usually from 57.7 µM), for the others: at the highest dose activity change, negative = decrease. 280,000 tested, 0.93% active. AID 1463; also: potency is read from the fitted curve at half-maximal effect; nearly all actives have a fitted effect of over 55% in size
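Human K18 P301L tau (15 uM unlabeled plus 0.24 uM Alexa 594-labeled, final) in 100 mM sodium acetate pH 7 was mixed with compound and 20 uM heparin and incubated 6 hr at 37 C.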
FBPA coupling cs: counter-screen for Giardia aldolase inhibitors: coupling enzyme system; 290,000 tested, 0.67% active; activity change, negative = inhibition, % at 58.2 µM, hits read low; coupling enzyme system counterscreen, AmpLite Red fluorescence; in the data active = activity change below about -30%
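Counterscreen of the coupled detection system alone, without aldolase: glyceraldehyde-3-phosphate coupling enzymes plus AmpLite Red readout. Compounds at 57.5 uM final, 10 min RT preincubation, 20 min RT reaction, fluorescence 525/598 nm.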
Numbers without * were called inactive; ? = inconclusive; . = not tested or not shown; [ ] = another dose, or the depositor's remark. In the library only some 11% were active in any assay of this set; here they are far more common. Unless noted, calls follow the shape of the dose curve; as a rule, active = well fitted curve in the direction sought with a large enough effect; inconclusive = small, poorly fitted or top-dose-only effect, or another doubt; inactive = no such curve, though single readings can be large; an effect the other way counts as inactive or inconclusive. Unless noted, % is scaled to controls: 0 for no effect and ±100 for the full control effect.

SMILES	G9a block	Sfp PPTase inh	Tau FP inhib	Tau ThT inhib	Tau fluor cs	FBPA coupling cs
C/C=C\C=C/C(=O)Nc1cccc(C2=NOC3(C2)C[C@@H](C(N)=O)N(C(=O)CCCCC)C3)c1 (some centres undefined)	5.2%[12.7 µM]	25.1µM*	3.6%	3.8%	20.1%	-0.9
COC(=O)CN1C(=O)[C@@H]2[C@H](C1=O)[C@@H]1CC(C(=O)OC)=C[C@@H](C(=O)OC)C3C1=C(C(=O)[C@@]3(C)NC(=O)c1ccccc1)[C@@H]2C (some centres undefined)	.	-0.9%	.	.	.	5.2
CN(CC(=O)Nc1cccc(C(F)(F)F)c1)S(=O)(=O)c1ccc2[nH]c3c(c2c1)CCCC3	?	.	?	-8.0%	25.1µM*[quencher]	.
CC(=O)Nc1ccc(C(=O)Nc2ccc3c(c2)N(C2CCCC2)C(=O)c2ccccc2S3)cc1	?	.	12.6µM*	13.4%	?	.
Cc1c(CNC(=O)C2CCC(=O)N(CCc3ccccc3)C2)cnn1C (centres undefined)	.	3.0%	.	.	.	-1.4
O=C(CSc1nc2ccccc2[nH]1)NC1CCCC1	50.1µM*	12.7%	7.0%	-2.3%	-2.8%	-0.2
CCOC(=O)CC1COc2ccccc2N1C(=O)c1cccc([N+](=O)[O-])c1 (centres undefined)	5.5%	10.5%	.	.	.	-0.1
Nc1c(S(=O)(=O)c2cccs2)c2nc3ccccc3nc2n1/N=C/c1cccc(O)c1	13.0%[59 µM]	5.3%	7.94µM*	-0.3%	3.16µM*[quencher]	-0.5
COc1cccc(CN(C)Cc2nc(C3CC3)no2)c1	20.9%	7.8%	-7.9%	-3.5%	-6.1%	2.1
COC(=O)N1C(/C=C/c2ccc3c(c2)OCO3)=Cc2ccccc2C1CC(C)=O (centres undefined)	.	-1.9%	-2.1%[11.6 µM]	-4.0%[11.5 µM]	-6.9%[11.6 µM]	-4.3
O=C(Nc1ccc(F)cc1F)c1ccc(-n2cccn2)c([N+](=O)[O-])c1	27.3%[12.7 µM]	10.1%	-5.2%	-20.2%	-2.1%	-8.6
Cc1ccc(NC(=O)CN(C)S(=O)(=O)c2ccc3[nH]c4c(c3c2)CCCC4)c(Cl)c1	11.2µM*	.	5.5%	-3.6%	?	.
CC[C@@H](C)[C@H](CNC)NC[C@@H](Cc1cccc2ccccc12)NCCc1cccc(C(F)(F)F)c1	44.7µM*	79.4µM*	.	.	.	-5.7
COC(=O)C(C)N1C(=O)S/C(=C\c2ccc(-c3ccc(C(=O)O)cc3C)o2)C1=O (centres undefined)	39.8µM*	-1.3%	.	.	.	5.2
Cc1ccccc1OCc1nc2c3cnn(-c4cccc(F)c4)c3ncn2n1	-4.5%[59 µM]	.	-11.3%	?	-2.3%	.
Cc1cccc(N2CC(C(=O)Nc3nnc(SCCC4OCCO4)s3)CC2=O)c1 (centres undefined)	22.4µM*	-24.5%	.	.	.	-0.8
CCSc1nc2n(n1)C(c1ccc(CC)cc1)C(C(=O)Nc1ccccc1OC)=C(C)N2 (centres undefined)	10.2%[59 µM]	.	?	14.0%	3.6%	.
COc1cccc(N2C(=NC(=O)CCC3CCCC3)SC3CS(=O)(=O)CC32)c1 (centres undefined)	24.0%	-14.3%	.	.	.	-0.9
CC(=O)c1ccc(N2CCN(S(=O)(=O)c3ccc4c(c3)CC(=O)N4)CC2)cc1	.	18.1%	.	.	.	-0.7
Cn1c(SCC(=O)NC2CCS(=O)(=O)C2)nnc1-c1ccco1 (centres undefined)	11.4%[59 µM]	.	.	.	.	.
C=CC[C@@H]1[C@H](O)CC[C@@]2(C)[C@H]1CC[C@@H]1[C@@H]2CC[C@]2(C)C([C@H](C)CCCC(C)C)CC[C@@H]12 (some centres undefined)	38.3%[59 µM]	9.2%	?	-2.7%	-6.9%	.
Nc1c(C(=O)c2ccccc2)sc2nsc(SCCN3CCOCC3)c12	.	50.1µM*	8.7%	?	-20.4%	-1.8
CCn1c(CC2C(=O)N(C)c3ccccc32)nc2ccccc2c1=O (centres undefined)	-31.0%[59 µM]	.	4.1%	-2.9%	2.3%	.
COc1cc(CC(=O)N(c2ccccc2)c2nc(C)cs2)cc(OC)c1OC	-44.9%	-3.8%	6.6%	-13.9%	-10.3%	2.3
CC(=O)Nc1ccc(S(=O)(=O)N2CCN(Cc3cccnc3)CC2)cc1	?	?	6.6%	-1.2%	-4.0%	0.1
SMILES	G9a block	Sfp PPTase inh	Tau FP inhib	Tau ThT inhib	Tau fluor cs	FBPA coupling cs
COc1cccc(CNC(=O)CCc2cn(Cc3ccccc3Cl)c3ccccc23)c1	-45.3%[59 µM]	.	5.7%	-4.6%	-15.3%	.
O=C1C2C3C=CC(CC3)C2C(=O)N1/N=C/c1ccc(O)c(O)c1 (centres undefined)	?	-28.7%	-5.1%	-8.5%	-13.4%	1.6
CC(=O)c1cccc(Nc2nc(-c3cccc(C)c3)nc3ccccc23)c1	7.08µM*	.	7.08µM*	-7.7%	2.82µM*[quencher]	.
O=C(O)CCCn1c(=S)[nH]c2c(sc3ccc([N+](=O)[O-])cc32)c1=O	8.91µM*	44.7µM*	5.1%	?	4.5%	5.8
CC(=O)c1ccc(Nc2ncnc3c2oc2ccccc23)cc1	79.4µM*	-16.3%	-0.3%	?	-4.4%	-2.8
COc1ccc(NC(=O)Nc2ccccc2OC)cc1	5.8%[59 µM]	0.9%	?	?	-25.0%	3.3
CCOc1ccc(CN2CCN(C(=O)c3cccc(F)c3)CC2)cc1	7.08µM*	-22.3%	-2.2%	-10.1%	-3.1%	-0.2
O=c1[nH]c2cc3c(cc2cc1CN(Cc1cccnc1)C(=S)NCc1ccco1)OCCO3	39.8µM*	5.01µM*	7.4%	0.7%	1.1%	2.1
Cc1csc(C(C#N)C(=O)c2ccncc2)n1 (centres undefined)	50.1µM*	-9.7%	-2.0%	-14.5%	-7.7%	0.9
NC(=O)c1ccc(N2CCN(c3ccc(O)cc3)CC2)c([N+](=O)[O-])c1	?	31.6µM*	0.9%	17.8µM*	-20.6%	-9.1
COC(=O)c1sccc1NC(=O)CN(C)NS(=O)(=O)c1ccc(F)cc1	39.0%[59 µM]	-1.2%	2.2%	-10.4%	0.8%	-3.5
CCOc1ccc(S(=O)(=O)N(C)c2ccc(OCC(=O)NCCc3ccc(OC)cc3)cc2)cc1	-24.4%	2.3%	7.3%	.	-15.5%	0.0
COc1ccc(CNC(=O)CCCCCn2c(=O)[nH]c3ccccc3c2=O)cc1	-2.7%[59 µM]	.	-9.3%	2.5%	-9.7%	.
CC(=O)Nc1ccc(S(=O)(=O)Nc2cc(C)ccn2)cc1	50.1µM*	9.0%	2.8%	5.9%	8.2%	1.1
CC1=NNC(=O)C1CC(=O)N/N=C(\C)c1ccco1 (centres undefined)	28.4%	16.0%	4.6%	8.2%	8.2%	-1.6
COc1cccc(N=Cc2nc(-c3ccccc3)oc2OC(C)=O)c1	50.1µM*	-15.7%	?	?	?	-2.0
Clc1nc2nc3n(c2nc1Cl)CCC3	9.6%	4.6%	7.1%	.	-5.5%	0.4
COc1ccc(Nc2nc(-c3cccc([N+](=O)[O-])c3)nc3ccccc23)cc1	-9.3%[59 µM]	8.5%	?	?	3.55µM*[quencher]	-2.7
COc1ccc(CCNc2nc(C)nc3c2oc2ccccc23)cc1OC	7.1%[12.7 µM]	28.2µM*	-4.5%	?	-10.5%	1.2
NS(=O)(=O)c1ccc(NC(=S)N2CCN(Cc3ccc4c(c3)OCO4)CC2)cc1	-105.5%[59 µM]	22.4µM*	1.8%	-1.1%	1.7%	3.2
Cc1ccc(NC(=S)NNC(=O)c2ccco2)cc1	?	-25.6%	2.8%	0.7%	-2.2%	-9.5
O=C(NC(=S)Nc1ccc(S(=O)(=O)Nc2ccccc2)cc1)C1CC1	14.1µM*	5.0%	-11.1%	0.2%	-29.7%	2.7
O=C(CN1CCN(c2ccccc2)CC1)Nc1ccccc1Cl	-40.1%	-0.9%	0.3%	-14.1%	-9.3%	-0.8
